Screening data as filed in PubChem.
Shown are actives, neighbours in structure and some others; about 2.5% of the full set was active somewhere.
EWS-Fli block – EWS/Fli-driven NR0B1 reporter inhibitors, primary screen, A673 cells, NR0B1 luciferase, luminescence, MLPCN library | inhibition, % at 12.6 µM | hit rate 0.67% among 350,000 | viability-normalised | AID 651661, 2012;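 active means mean inhibition of at least 50% after viability correction, with every replicate also passing that limit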;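 further: firefly luciferase signal divided by Alamar Blue viability fluorescence both relative to DMSO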
GAA850 FXN act – FXN promoter activators, primary screen, cell-based, luciferase luminescence, HEK293 lucGAA850 | AID 540364, 2011 | HEK293 lucGAA850 FXN promoter luciferase reporter, 24 h; percent of 10 µM SAHA response | activation, % at 6 µM | hit rate 0.56% among 360,000;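 active means activation above the average of all compounds screened plus 3 SD, cutoff fixed separately per campaign, cut at about 7.5% in these data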;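 further: 0% = DMSO wells and 100% = 10 µM SAHA wells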
CFTR F508del cor – F508del CFTR correction, initial screen, CFBE line, single point | activity (quench increase), % at 7.58 µM | AID 720511, 2013 | hit rate 0.36% among 350,000 | CFBE cells, YFP halide quenching; stimulated with forskolin plus potentiator P3; % fluorescence drop versus neutral controls;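 active means mean added fluorescence quench of at least 8% versus neutral control, with both replicates also reaching 8%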;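 further: cells transiently co-express mutant CFTR-F508del with the halide-sensitive YFP; corrector assay measuring rescue of mutant channel to the surface after 24 h compound exposure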
Env fusion inh – inhibitors of HIV-1 Env-driven cell-cell fusion, primary screen, HeLa-JRFL effector, CEM21 target cells, luciferase; hit rate 1.1% among 360,000; inhibition, % at 12.3 µM;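 active means mean replicate inhibition score of at least 50 and every replicate individually at or above 50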;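 further: 0% = plate neutral controls and 100% = maraviroc near 300 nM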
PAX8 reporter – inhibitors of PAX8-driven TPO luciferase reporter, primary screen, RMG-I cells, single concentration | hit rate 1.2% among 360,000 | inhibition, % at 12.6 µM | SteadyGlo, 24 h;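 active means mean replicate inhibition at least 60% with every replicate also reaching 60%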;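 further: luciferase light reporting Pax8 driven TPO promoter activity; plate controls were median of neutral control wells for no effect and mitoxantrone controls for full effect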
GAA30 FXN cntr – GAA30 FXN promoter activators, confirmation, counter-screen for GAA850 frataxin promoter activator project, cell-based, luminescence, HEK293, lucGAA30, triplicate. HEK293 lucGAA30 FXN promoter luciferase, 24 h; DMSO = 0%, 5 µM ipriflavone = 100%. activation, % at 6 µM. hit rate 66% among 1,900. shares compounds with GAA850 FXN act;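 active means mean activation above the mean of solvent-only control wells plus 3 SD, cut at about 22% in these data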;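 further: counterscreen of GAA850 promoter hits where activity marks nonselective or luminescence artifacts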
GAA850 confirm – FXN GAA850 promoter activators in reporter cells, confirmation, cell-based, luminescence, HEK293 lucGAA850, triplicate | shares compounds with GAA850 FXN act | HEK293 lucGAA850 FXN promoter luciferase reporter, 24 h; 100% = activation by SAHA | activation, % at 6 µM | hit rate 86% among 1,900;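 active means mean activation above a set limit taken from the primary screen, cut at about 8% in these data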;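 further: 0% = DMSO wells and 100% = 10 µM SAHA wells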
Active calls of the source: *; i = inactive; nt = not tested or not shown; [ ] = dose if it differs, or a comment.

SMILES | EWS-Fli block | GAA850 FXN act | CFTR F508del cor | Env fusion inh | PAX8 reporter | GAA30 FXN cntr | GAA850 confirm
CCCC(=O)Nc1ccc2c(c1)C(=O)N(C)C[C@H](OC)[C@H](C)CN(C(=O)CC1CC1)[C@H](C)CO2 | 13 | nt | 0 | 19[16.7 µM] | -10 | nt | nt
Nc1nc2sc3c(c2c(=O)s1)CCCC3 | -21 | 8.2* | 0 | nt | nt | 70* | 28*
Cc1ccc(OCC(=O)N/N=C/c2cccn2C)cc1C | -3 | -1 | -2 | -11 | -3 | nt | nt
CCc1ccc2c(c1)C1(NN=C(c3ccc(C)cc3)S1)C(=O)N2 (centres undefined) | nt | 2 | nt | nt | nt | nt | nt
Cc1ccc(C2CC(c3ccco3)n3ncnc3N2)cc1 (centres undefined) | 5 | 11* | 2 | 5 | 17 | 12 | 6
CNC(=O)C[C@H]1CC[C@@H]2[C@H](COc3ccc(NC(=O)c4ccc(F)c(F)c4)cc3C(=O)N2C)O1 | -2 | nt | 0 | -14[16.7 µM] | -10 | nt | nt
C[C@@H]1CN([C@@H](C)CO)C(=O)c2cc(NC(=O)Nc3ccc4c(c3)OCO4)ccc2O[C@@H](C)CCCCO[C@@H]1CN(C)Cc1ccc(C(F)(F)F)cc1 | -4 | nt | 0 | 23[16.7 µM] | 27 | nt | nt
Cc1ccc(N=C2C(=O)Nc3ccc(C)c(Br)c32)cc1 | nt | 1 | nt | nt | nt | nt | nt
CCOC(=O)N/N=C/c1c(C)nn(-c2ccccc2Cl)c1Cl | nt | 8.2* | nt | -25 | -156 | 93* | 34*
COc1ccc(NC(=O)N(C)C[C@@H]2Oc3ccc(NC(=O)Nc4ccc(C(F)(F)F)cc4)cc3CC(=O)N([C@@H](C)CO)C[C@H]2C)cc1 | 12 | nt | 3 | -9[16.7 µM] | 24 | nt | nt
CC(=O)N(C)c1ccc(OCC(O)Cn2c3ccc(Cl)cc3c3cc(Cl)ccc32)cc1 (centres undefined) | nt | 10* | nt | 130* | 48 | 8 | 11*
C/C(=N\NC(=O)c1ccccc1)c1ccc(N2CCCCC2)cc1 | -110 | 8.0* | -2 | nt | 21 | 98* | 34*
COc1ccc2c3c(n(C)c2c1)[C@@H](CO)N(Cc1ccc2c(c1)OCO2)CC31CN(C(=O)c2ccc3c(c2)OCO3)C1 | 17 | nt | 5 | 4[16.7 µM] | nt | nt | nt
COc1ccc(NC(=O)COc2ccc(/C=N/n3c(C)nnc3C)cc2OC)cc1 | nt | 8.0* | nt | nt | nt | 37* | 12*
O=C(NC1CCCCC1)C(=O)c1c[nH]c2ccccc12 | -123 | 8.3* | -4 | -39 | -192 | 85* | 28*
Cc1cc(NC(=O)C(C)SCC(=O)Nc2cc(C(F)(F)F)ccc2N2CCOCC2)no1 (centres undefined) | -4 | 8.8* | 2 | nt | 9 | 26* | 13*
CC(=O)c1ccc(N=Nc2ccc(N(C)C)cc2)cc1 | 26 | 4 | 3 | -487 | -157 | nt | nt
C[C@@H]1CCCCO[C@H](CN(C)C(=O)C2CCCCC2)[C@H](C)CN([C@@H](C)CO)C(=O)c2cc(N(C)C)ccc2O1 | 1 | nt | 3 | 8[16.7 µM] | 26 | nt | nt
Cc1nc([N+](=O)[O-])c(Br)n1CC(=O)c1ccc2ccccc2c1 | nt | 24* | nt | 9 | nt | 328* | 118*
CCCCn1cnc2c(SCc3ccc(Br)cc3)nc(N)nc21 | -5 | 7.8* | nt | 6 | -2 | 29* | 18*
C/C=C/c1ccc([C@H]2[C@@H](CO)N(C(=O)CN(C)C)[C@@H]2CNC(=O)CC)cc1 | nt | nt | -2 | nt | nt | nt | nt
